According to PubChem BioAssay (Tox21):
Inconclusive results are not listed. Where a call stands in place of a potency, no number is given. Values without a mark were called inactive. Calls of active or inactive are those of the source. Calls follow the shape of the dose curve; as a rule, active = well fitted inhibition curve with a large enough effect in the repeat runs; inconclusive = weak or mixed curves; inactive = no such curve, though single readings can be large or run the other way.
Potency is read from the fitted curve at half-maximal effect.

Each compound was assayed against Cytochrome P450 2D6 (Homo sapiens) (UniProt P10635) (assay: Cytochrome P450 Family 2 Subfamily D Member 6 (CYP2D6) small molecule antagonists: luciferase reporter qHTS assay (AID 1671196; also: nearly all actives have a fitted effect of over 50% in size)). Conditions: P450-Glo CYP2D6 enzyme assay, luciferin luminescence, 1 h; series mostly up to 115 µM.
Sequence of Cytochrome P450 2D6 (Homo sapiens) (P10635 whole entry, looked up): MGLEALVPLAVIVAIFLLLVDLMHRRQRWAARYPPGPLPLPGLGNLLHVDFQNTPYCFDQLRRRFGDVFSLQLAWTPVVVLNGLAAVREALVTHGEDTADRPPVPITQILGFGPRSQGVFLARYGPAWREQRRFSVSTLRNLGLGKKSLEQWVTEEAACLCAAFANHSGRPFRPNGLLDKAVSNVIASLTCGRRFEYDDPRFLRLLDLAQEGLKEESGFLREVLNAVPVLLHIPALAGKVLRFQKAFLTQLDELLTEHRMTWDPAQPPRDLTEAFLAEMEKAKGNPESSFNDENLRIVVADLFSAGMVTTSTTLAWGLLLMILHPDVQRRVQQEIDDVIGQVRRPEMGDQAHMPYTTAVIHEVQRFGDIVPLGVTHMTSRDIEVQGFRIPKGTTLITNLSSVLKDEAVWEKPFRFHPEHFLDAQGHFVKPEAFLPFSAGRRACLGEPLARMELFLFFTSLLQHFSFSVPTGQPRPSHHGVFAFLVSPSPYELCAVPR
Source text: U.S. Tox21 Program National Center for Advancing Translational Sciences [NCATS] U.S. Environmental Protection Agency [EPA] National Institutes of Environmental Health Sciences [NIEHS] National Toxicology Program [NTP] U.S. Food and Drug Administration [FDA] Tox21 Assay Overview: Cytochrome P450 (CYP) enzymes are membrane-bound hemeproteins that play a key role in metabolism of drugs and xenobiotics. Evaluation of the effect of chemicals on CYP isozymes is useful to minimize the adverse drug reactions and toxicities in drug development process. Tox21 chemicals were tested for their effect on CYP enzyme activities by using P450-Glo (TM) screening systems (Promega Corporation, Madison, WI). These systems provide a luminescent method containing proluciferin substrates and are converted to luciferin products by CYP isozymes. The luciferin products formed are detected with a luciferin detection reagent, and the amount of light produced is proportional to CYP activity. P450-Glo (TM) CYP2D6 screening system (Catalog. No. V9890) was used to detect the compounds that interfere in CYP2D6 activity.
Tox21 Assay Protocol Summary: Two ul of enzyme-substrate mix was dispensed into medium binding white/solid 1536-well plates (Greiner Bio-One North America Inc., Monroe, NC) using a BioRaptr Flying Reagent Dispenser (FRD, Beckman Coulter, Brea, CA). […] The assay plates were incubated at room temperature for 10 min. Then 2 ul of NADPH regeneration solution was added to each well of the assay plates using an FRD and incubated at room temperature for 1 h. The reaction was stopped by adding 4 ul of detection reagent using an FRD and after 20 min incubation at room temperature the luminescence signal was measured using a ViewLux plate reader (Perkin Elmer, Shelton, CT). Data were expressed as relative luminescence units.
For `O=[N+]([O-])c1ccc(O)cc1C(F)(F)F`, the Potency was 14.2 µM (active). For `C/C=C/C=C/COC(=O)C(C)C`, the Potency was “inactive”. With `OC1CCC(C2CCCCC2)CC1` (stereo not given) the Potency was 39.9 µM (active). For `CCC(=O)OC(=O)CC`, the Potency was 62.8 µM (active). In the case of `CCCCCCOC(=O)C(C)CC` (stereo not given), the Potency is reported as “inactive”. In the case of `CCOc1ccc2ccccc2c1C(=O)N[C@@H]1C(=O)N2[C@@H]1SC(C)(C)[C@@H]2C(=O)O`, the Potency is reported as “inactive”. `O=c1[nH]c(=O)n([C@H]2C[C@H](O)[C@@H](CO)O2)cc1F` was tested, and the Potency was “inactive”. `Cc1ccc(-c2ccccc2)cc1` was tested, and the Potency was “inactive”. With `CCCC[P+](C)(CCCC)CCCC` the Potency was 0.203 µM (active). `CCN(CC)c1ccc2c(-c3ccc(S(=O)(=O)O)cc3S(=O)(=O)[O-])c3ccc(=[N+](CC)CC)cc-3oc2c1` was tested, and the Potency was 29.2 µM (active). In the case of `CCC(C)(CCC(C)C)C(=O)[O][Sn]([CH3])([CH3])[O]C(=O)C(C)(CC)CCC(C)C` (stereo not given), the Potency is reported as “inactive”. For `C#C[C@]1(O)CC[C@H]2[C@@H]3[C@H](C)CC4=C(CCC(=O)C4)[C@H]3CC[C@@]21C`, the Potency was “inactive”. `O=C(c1ccc(O)c(O)c1)c1ccc(O)cc1O` was tested, and the Potency was 3.55 µM (active). For `CC(=O)OCC=C(C)C`, the Potency was “inactive”. In the case of `FC(F)(F)c1cccc(Cl)c1`, the Potency is reported as “inactive”. In the case of `CN(C)[C@@H](CCOc1cccc2ccccc12)c1ccccc1`, the Potency is reported as 0.871 µM (active). `O=C(O)O` showed an activity change, negative = inhibition of -1.63% [at 10.5 µM]. With `Oc1ccccc1O` the Potency was “inactive”. With `Cc1ccc(O)c(O)c1` the Potency was “inactive”. `CCCCCCCCCCC[C@@H](C[C@@H]1OC(=O)[C@H]1CCCCCC)OC(=O)[C@H](CC(C)C)NC=O` was tested, and the Potency was “inactive”. In the case of `c1cnccn1`, the Potency is reported as “inactive”. With `OC12N=C(c3ccccc3)SC1Cc1cc(Cl)ccc12` (stereo not given) the Potency was 39.9 µM (active). In the case of `ClCCl`, the Potency is reported as “inactive”. With `O=c1[nH]c2ccccc2n1CCCN1CCN(C(c2ccccc2)c2ccccc2)CC1` the Potency was 0.692 µM (active). With `CCCCOC(=O)CO` the Potency was “inactive”. `CCCCCCCCCCCC(=O)OCC(C)OC(=O)CCCCC(=O)O` (stereo not given) was tested, and the Potency was “inactive”. With `Clc1ccnc(Cl)n1` the Potency was “inactive”. With `CC(C)=CCNc1ncnc2c1ncn2[C@@H]1O[C@H](CO)[C@@H](O)[C@H]1O` the Potency was “inactive”. With `CCN(CC)C(=O)c1cc(S(=O)(=O)Cc2ccccc2)c(N2CCC(c3ccccc3)CC2)cc1N(CC)CCN(C)C` the Potency was 8.84 µM (active). For `CC(C)OC(=O)C(O)(CC(=O)O)CC(=O)O`, the Potency was “inactive”. With `COc1ccc(NC(=O)CC(C)=O)cc1` the Potency was “inactive”. For `O=[N+]([O-])c1ccc(F)c(Cl)c1`, the Potency was “inactive”. `COC(=O)Nc1nc2ccc(C(=O)c3ccccc3)cc2[nH]1` was tested, and the Potency was “inactive”. In the case of `CN1CCCCC1CCN1c2ccccc2Sc2ccc(S(C)=O)cc21` (stereo not given), the Potency is reported as 0.0871 µM (active). With `CC(=O)CC(=O)Nc1ccc(S(=O)(=O)O)cc1` the Potency was “inactive”. In the case of `CNC(=O)c1ccccc1Sc1ccc2c(/C=C/c3ccccn3)n[nH]c2c1`, the Potency is reported as 30.9 µM (active). With `Cc1c2ccccc2c(C)c2c1ccc1ccccc12` the Potency was “inactive”. For `CC[N+](CC)(CC)CCOc1ccc(/C=C/c2ccccc2)cc1`, the Potency was 15.5 µM (active). For `Cc1cccc2cccnc12`, the Potency was “inactive”. With `Cc1cc(C(C)(C)C)cc(C)c1CC1=NCCN1` the Potency was 3.47 µM (active).
